Screening results from PubChem BioAssay.
Shiga inhibitor: inhibitors of Shiga toxin in Vero cells; inhibition, % at 38.7 µM; Vero cells, Shiga toxin protein synthesis inhibition reporter; 9.2% of 290,000 active; AID 2315; in the data active means inhibition mostly above about 28%, no sharp cut-off; inactive means mostly below about 43%; further: 0% is about no effect
Pf growth 48h: P. falciparum growth inhibition at 48 hours (one generation) | 5.9% of 310,000 active | P. falciparum luciferase growth in erythrocytes, 48 h | AID 504832 | Potency, µM (highest dose often 28.7 µM), without a hit: top-dose activity change, negative = inhibition, most hits filed as inhibitors; further: potency means the concentration at half of the fitted maximal effect; on the % scale 0 is the no-effect control and ±100 the full control effect
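Erythrocytes infected with P. falciparum carrying an integrated firefly luciferase reporter (2% hematocrit, 0.1% parasitemia final) were exposed to compounds in RPMI 1640 with 0.5% Albumax at 37 C, 5% CO2. Growth inhibition was scored as reduced luminescence.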
CHX counter: affects cycloheximide protein synthesis inhibition readout, counter-screen; cell reporter, cycloheximide protein synthesis inhibition counterscreen; max response, %; 12% of 300,000 active; AID 2314; in the data active means max response mostly above about 13%, no sharp cut-off; inactive means mostly below about 14%; further: read at 38.3 µM for the half of the compounds with a filed dose; 0% is about no effect
LmPK inhibitor: LmPK (Leishmania mexicana) enzyme inhibition; Q27686; purified LmPK, Kinase-Glo ATP luminescence, 1 h; Potency, µM (highest dose often 57.5 µM), for inactives: top-dose activity change, negative = inhibition, actives largely listed as inhibitors; 0.37% of 290,000 active; further: potency means the concentration at half of the fitted maximal effect; on the % scale 0 is the no-effect control and ±100 the full control effect
Target sequence (Q27686 whole entry, looked up): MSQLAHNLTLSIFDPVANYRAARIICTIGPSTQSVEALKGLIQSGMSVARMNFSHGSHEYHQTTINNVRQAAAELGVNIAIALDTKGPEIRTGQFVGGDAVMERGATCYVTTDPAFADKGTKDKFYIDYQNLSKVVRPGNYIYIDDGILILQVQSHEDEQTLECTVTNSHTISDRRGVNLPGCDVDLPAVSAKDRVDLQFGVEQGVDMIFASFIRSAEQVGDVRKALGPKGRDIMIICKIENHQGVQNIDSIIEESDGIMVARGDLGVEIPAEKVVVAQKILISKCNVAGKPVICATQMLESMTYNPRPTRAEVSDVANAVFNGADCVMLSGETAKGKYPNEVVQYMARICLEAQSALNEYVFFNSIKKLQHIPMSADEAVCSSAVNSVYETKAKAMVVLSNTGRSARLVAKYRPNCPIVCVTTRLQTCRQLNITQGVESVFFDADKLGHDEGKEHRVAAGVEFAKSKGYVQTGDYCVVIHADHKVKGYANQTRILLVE
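Kinase-Glo luminescence read after 1 h RT reaction of 0.1 nM LmPK with 0.5 mM PEP and 0.1 mM ADP. Activity scaled between uninhibited and enzyme-free controls.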
Pf growth 96h: P. falciparum growth inhibition at 96 hours; P. falciparum luciferase reporter growth, 96 h; Potency, µM (series often up to 28.7 µM), inactives show top-dose activity change, negative = inhibition, usual class: inhibitors; 6.9% of 320,000 active; AID 504834; further: potency means the concentration at half of the fitted maximal effect; on the % scale 0 is the no-effect control and ±100 the full control effect
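Erythrocytes infected with luciferase-expressing P. falciparum were dispensed at 2% hematocrit and 0.05% parasitemia (final), then incubated with compounds 96 hours at 37 C in 5% CO2. Luminescence after detection reagent addition reported growth.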
* = called active by the depositor; [ ] = another dose, or the depositor's remark. Compounds with a hit are over-represented: about 22% of the library has one in this group of screens. Unless noted, the call rests on the fitted dose curve; in most records, active means well fitted inhibition curve with a large enough effect; inconclusive means small, poorly fitted or top-dose-only effect, or another doubt; inactive means no such curve, though single readings can be large or run the other way.

Screening COc1ccccc1NC(=O)C(=O)c1cn(CC(=O)N2CCOCC2)c2ccccc12 returned Shiga inhibitor 35*, Pf growth 48h 108%, CHX counter 12*, LmPK inhibitor -10% and Pf growth 96h -28%.
For S=C(NCc1ccco1)N/N=C/c1ccccc1Cl the results were Shiga inhibitor 27, Pf growth 48h 13%, CHX counter -3, LmPK inhibitor -3% and Pf growth 96h 32%.
For O=S(=O)(c1ccc(F)cc1)N1CCN(c2nc(-c3ccc(F)cc3)cs2)CC1 the results were Shiga inhibitor -8, Pf growth 48h inconclusive, CHX counter 7, LmPK inhibitor -2% and Pf growth 96h inconclusive.
Screening O=C(Nc1ccc2[nH]ccc2c1)c1cccs1 returned Shiga inhibitor 55*, Pf growth 48h 152%, CHX counter 27*, LmPK inhibitor -26% and Pf growth 96h 424%.
For O=C(CN(c1ccc(F)cc1)S(=O)(=O)c1ccccc1)NCCSC1CCCCC1 the results were Shiga inhibitor -10, Pf growth 48h 6.6µM*, CHX counter 1, LmPK inhibitor 3% and Pf growth 96h inconclusive.
For CCOc1ccccc1NC(=O)/C=C/c1ccccc1[N+](=O)[O-] the results were Shiga inhibitor 6, Pf growth 48h 54%, CHX counter 45*, LmPK inhibitor -4% and Pf growth 96h inconclusive.
For CN1CCc2c(sc(/N=C/c3cc(Cl)ccc3O)c2C#N)C1 the results were Shiga inhibitor 101*, Pf growth 48h -11%, CHX counter 52*, LmPK inhibitor -12% and Pf growth 96h -12%.
`O=C(CCc1ccccc1)NCC1OCCc2ccccc21` (centres undefined) gave Shiga inhibitor 17, Pf growth 48h 14%, CHX counter 11, LmPK inhibitor 3% and Pf growth 96h -3%.
CC(NC(=O)c1ccccc1F)c1nnc(SCC(=O)Nc2nnc(C3CC3)s2)n1C (centres undefined) was read as Pf growth 48h 1% and Pf growth 96h 4%.
Screening O=C(Nc1ccc(F)cc1)C1CCCN1S(=O)(=O)c1ccc(Br)cc1 (centres undefined) returned Shiga inhibitor -12, Pf growth 48h inconclusive, CHX counter -3, LmPK inhibitor 1% and Pf growth 96h 2%.
`O=C(COc1ccc([N+](=O)[O-])cc1Cl)NCC1CCCO1` (centres undefined) gave Shiga inhibitor 46*, Pf growth 48h 2%, CHX counter 16*, LmPK inhibitor 7% and Pf growth 96h 59%.
Screening Cc1ccc(CCC(=O)NCc2ccccc2)o1 returned Shiga inhibitor -8, Pf growth 48h 0%, CHX counter 18, LmPK inhibitor 0% and Pf growth 96h inconclusive.
For CCOC(=O)Cn1nnnc1CN(Cc1cccs1)Cc1cc2cc(C)cc(C)c2[nH]c1=O the results were Shiga inhibitor 15, CHX counter -1, LmPK inhibitor 10% and Pf growth 96h 10µM*.
For CC(C)C(=O)Nc1ccc(N2CCCC2)c(Cl)c1 the results were Shiga inhibitor 56, Pf growth 48h 17%, CHX counter 44*, LmPK inhibitor -5% and Pf growth 96h -1%.
For COC(=O)[C@@H]1C[C@H]2CC[C@H](O)C[C@H]2N1Cc1ccccc1OC(=O)c1cccs1 the results were Shiga inhibitor -6, Pf growth 48h 9.3µM*, CHX counter -1, LmPK inhibitor 2% and Pf growth 96h inconclusive.
`COc1ccc(CNC(=O)c2cc3cccc(O)c3oc2=N)cc1` gave Shiga inhibitor 38, Pf growth 48h inconclusive, CHX counter 5, LmPK inhibitor 4% and Pf growth 96h inconclusive.
COc1ccccc1C1CC(c2ccc(NS(C)(=O)=O)cc2)=NN1C(=O)c1ccccc1 (centres undefined) was read as Shiga inhibitor 9, Pf growth 48h 2.1µM*, CHX counter 8, LmPK inhibitor -3% and Pf growth 96h inconclusive.
For COc1ccc(C(=O)NNC(=O)CCC(=O)Nc2ccc(C)cc2C)cc1 the results were Shiga inhibitor -7, Pf growth 48h -2%, CHX counter -5, LmPK inhibitor -1% and Pf growth 96h -11%.
Screening CC1CCCC2(C1)NC(=S)c1c(sc3c1CCCC3)N2 (centres undefined) returned Shiga inhibitor 57, CHX counter 15*, LmPK inhibitor 0% and Pf growth 96h 5.2µM*.
Screening Cc1nn(-c2ccccc2)c(Cl)c1C(=O)NC1CCCCC1 returned Shiga inhibitor 8, Pf growth 48h -20%, CHX counter 15*, LmPK inhibitor 3% and Pf growth 96h 93%.
For Cc1ccc(C(C(=O)NC2CCCCC2)N(C(=O)c2csnn2)C2CC2)cc1 (centres undefined) the results were Shiga inhibitor 21, Pf growth 48h -4%, CHX counter 11, LmPK inhibitor -5% and Pf growth 96h -12%.
Screening COc1cc(OC)c(-c2nc3c[n+](CC(=O)c4ccccc4)ccc3n2C)cc1OC returned Shiga inhibitor 15, Pf growth 48h 1.9µM*, CHX counter -2, LmPK inhibitor -2% and Pf growth 96h inconclusive.
`FC(F)(F)Oc1ccc(NC(=S)Nc2ccc(OC(F)(F)F)cc2)cc1` gave Shiga inhibitor 16, Pf growth 48h inconclusive, CHX counter 5, LmPK inhibitor 0% and Pf growth 96h inconclusive.
`Cc1c(CC(=O)N2C[C@H]3C[C@@H](C2)c2cccc(=O)n2C3)c(=O)oc2c(C)c(O)ccc12` gave Shiga inhibitor -5, Pf growth 48h -8%, CHX counter 4, LmPK inhibitor -7% and Pf growth 96h 3%.
Screening Cc1coc2c(C)c3oc(=O)c(CCC(=O)NCCN4CCOCC4)c(C)c3cc12 returned Shiga inhibitor -4, Pf growth 48h inconclusive, CHX counter -1, LmPK inhibitor 0% and Pf growth 96h inconclusive.
For Cc1nnc(SCC(=O)NC(C)(C)C)n1NCc1c(F)cccc1Cl the results were Shiga inhibitor -1, Pf growth 48h 10%, CHX counter -6, LmPK inhibitor -2% and Pf growth 96h 2.3µM*.
CC(OC(=O)C1CC1)C(=O)Nc1cc(C(F)(F)F)ccc1Cl (centres undefined) was read as Shiga inhibitor 3, Pf growth 48h -4%, CHX counter -3, LmPK inhibitor 1% and Pf growth 96h -34%[5.75 µM].
Screening CCOC(=O)C1(Cc2ccccc2)NC(c2ccccc2F)C2C(=O)N(CC)C(=O)C21 (centres undefined) returned Shiga inhibitor 33, Pf growth 48h inconclusive, CHX counter 3, LmPK inhibitor 3% and Pf growth 96h 42%.
`CCO[C@H]1OC(C(=O)N2CCN(Cc3ccc4c(c3)OCO4)CC2)=C[C@@H](c2cn(C(C)=O)c3ccccc23)[C@@H]1CCCO` gave Shiga inhibitor -15, Pf growth 48h 1µM*, CHX counter 2, LmPK inhibitor 7% and Pf growth 96h 7.4µM*.
CC(=O)OCC1=C(C(=O)O)N2C(=O)C(NC(=O)c3ccc(COc4cccc(Cl)c4Cl)o3)C2SC1 (centres undefined) was read as Shiga inhibitor 29, Pf growth 48h inconclusive, CHX counter -2, LmPK inhibitor 2% and Pf growth 96h 36%.
`N#C/C(C(=O)c1ccccc1)=C1/CCCCCN1` gave Shiga inhibitor 94*, Pf growth 48h 145%, CHX counter 44*, LmPK inhibitor -18% and Pf growth 96h 15%.
CCOc1ccc(CCNC(=O)COC(=O)c2cccc(S(=O)(=O)N3CCCCC3)c2)cc1OCC was read as Pf growth 48h -10% and Pf growth 96h -24%.
